We go through 103 compounds from PubChem BioAssay AID1259343 (VanderVen Lab, College of Veterinary Medicine, Cornell …, 2017).

About 2,900 (47%) of roughly 6,200 compounds were called active. Rule as the data show it: active = inhibition above about 50%; inactive = the rest. So high a share suggests a set chosen from earlier hits. This is one part of the list.

The nature of this assay: Mycobacterium tuberculosis growth inhibition, primary screen (AID 1259343). The conditions noted are these: inhibition: at 10 µM, stronger effect = higher value; outcome: 10 uM.
Broadly, the inhibition is the relative decrease from the control value, in per cent. With `Brc1ccccc1CNCC1COc2ccccc2O1` (stereo not drawn), the inhibition was -26.4% (inactive).

Turning to `Cc1cc(=O)[nH]c2sc(C(=O)Nc3ccc(Br)cc3)c(N)c12`, the inhibition was 79.5% (active).

For `COc1c(Cl)cc(C(=O)NCC(c2cccc(F)c2)N(C)C)cc1Cl` (stereo not drawn), the inhibition is -3.98% (inactive).

For the compound `O=C(Nc1ccc(Oc2ccccc2F)cc1)C1CCN(C(=O)C2CCCCO2)CC1` (stereo not drawn), the inhibition was 88.7% (active).

With `O=C(Nc1nc(-c2ccccn2)cs1)c1cccc(N2CCCC2=O)c1`, the inhibition is 100% (active).

Take `CC1CC1C(=O)NC(C)C12CC3CC(CC(C3)C1)C2` (stereo not drawn): the inhibition is 55.2% (active).

For the compound `Cc1cccc(CN2CCCC(C(=O)Nc3ccc(-c4cscn4)cc3)C2)c1` (stereo not drawn), the inhibition was 88.8% (active).

For the compound `COc1ccccc1-n1cc(-c2ccnc(N(C)Cc3cccc(C)n3)n2)cn1`, the inhibition is 29.4% (inactive).

Turning to `O=c1cc(CSc2nnc(-c3ccc(Cl)s3)o2)occ1O`, the inhibition is 80.1% (active).

For `CCn1c2ccccc2c2cc(Nc3ccnc(NCCCN4CCOCC4)n3)ccc21`, the inhibition is 53.6% (active).

Regarding `CCC(=O)N(c1nnc(SCC(=O)c2cc(C)n(-c3cc(C)on3)c2C)s1)C1CC1`, the inhibition was 72.7% (active).

Regarding `CCc1csc(Cn2cc(C(C)c3ccccc3)nn2)n1` (stereo not drawn), the inhibition was -13.5% (inactive).

As for `Nc1c(C(=O)CCC(=O)O)oc2ccc(Br)cc12`, the inhibition was 68% (active).

In the case of `COCCCN=C1NN=C(c2cc(C)n(Cc3ccco3)c2C)CS1`, the inhibition was 63.8% (active).

Regarding `COCC(=O)Nc1ccccc1-c1ccc(C(C)C)cc1`, the inhibition is 48.2% (inactive).

As for `COCCCC1CCN(Cc2nc(Cc3ccccc3Cl)no2)CC1`, the inhibition is 29.1% (inactive).

As for `Cc1cc(=O)[nH]c(-n2nc(C)cc2NC(=O)C2CCCCC2)n1`, the inhibition was 101% (active).

As for `O=c1c(Br)cccc(Br)c1O`, the inhibition is 99.7% (active).

Consider `COc1ccc(CN(C)C2CC(=O)N(c3c(C)cccc3C)C2=O)c(OC)c1` (stereo not drawn), for which the inhibition was 101% (active).

Take `CC1(C(=O)Nc2ccc(F)c(-n3cccc3)c2)CCOCC1`: the inhibition is 49.2% (inactive).

`CN=c1scc(-c2cccc(Br)c2)n1N=Cc1ccccc1F`: the inhibition is -6.53% (inactive).

As to `CC1=Nn2cc(-c3ccccc3)nc2SC1c1ccccc1` (stereo not drawn), the inhibition is 20.8% (inactive).

For `O=S(=O)(Nc1ccc2c(c1)CCC2)c1ccc(F)cc1`, the inhibition was -4.64% (inactive).

On to `Cc1ccc(Cl)cc1NC(=O)CN1CCc2ccccc2C1`, for which the inhibition is 91.4% (active).

On to `Clc1cccc(CN2CCCC(Nc3ccccc3)C2)c1` (stereo not drawn), for which the inhibition is 59.2% (active).

Consider `Cc1cc(=O)[nH]c(-n2nc(C)cc2NC(=O)c2snnc2C)n1`, for which the inhibition was 99.6% (active).

For `N#CC1(NC(=O)c2cnc(-c3ccc4c(c3)OCO4)s2)CCCC1`, the inhibition was 86.4% (active).

With `Cc1cc(C)c(-c2nc3cc(NC(=O)c4cccs4)ccc3o2)c(C)c1`, the inhibition is 42.8% (inactive).

On to `CCc1nn2c(NCCOC)cc(C)nc2c1-c1ccccc1`, for which the inhibition was 32.2% (inactive).

For the compound `O=C(c1ccc(-c2ccccc2)cc1)C1CCCN(Cc2ccncc2)C1` (stereo not drawn), the inhibition entry is “inactive”.

For the compound `Cc1[nH]n(-c2ccc(Cl)cc2)c(=O)c1C1=C(c2c[nH]c3ccccc23)C(=O)N(Cc2ccc(F)cc2)C1=O`, the inhibition was 61.5% (active).

Consider `COc1ccccc1CN(C(=O)Nc1ccccc1Cl)C1CC1`, for which the inhibition was 78.5% (active).

With `COc1ccc(/C=C/c2nc3cc(C)ccc3s2)cc1O`, the inhibition was 23.6% (inactive).

In the case of `CC(C)Nc1ncccc1C(=O)NCCc1cccc(Cl)c1`, the inhibition is 15.2% (inactive).

For `Cc1ccc(CN2CCN(N=CC(Br)=Cc3ccccc3)CC2)c(C)c1`, the inhibition is 98.3% (active).

In the case of `CCOc1ccc(NC(=O)CSc2nc(=O)n3ccccc3n2)cc1`, the inhibition was 2.8% (inactive).

Take `O=C(O)c1cc2c(ccc3cc(Br)ccc32)oc1=O`: the inhibition was 47.8% (inactive).

As to `O=C(c1ccc2oc(CCCc3ccccc3)nc2c1)N1CCCCO1`, the inhibition was 50.9% (active).

Take `CC(=O)Nc1nc(-c2ccc(C)cc2)c(-c2ccccc2)s1`: the inhibition was 86% (active).

Take `CCCCNC(=S)NN=Cc1ccc(C)o1`: the inhibition is 81.2% (active).

Take `Cc1ccc(Cc2nc(CSCCc3ccccc3)cs2)cc1`: the inhibition was 63.4% (active).

Consider `C=C(Br)Cn1c(-c2cccs2)nc2ccccc21`, for which the inhibition was 4.18% (inactive).

As to `CCC1CCc2nc(NC(=O)Cc3c(C)noc3C)sc2C1` (stereo not drawn), the inhibition is 36.4% (inactive).

In the case of `C(=NN1CCOCC1)c1cn(-c2ccccc2)nc1-c1cc2ccccc2o1`, the inhibition is 88.6% (active).

`O=C(CC1CCS(=O)(=O)C1)Nc1ccc(F)c(-n2cccc2)c1` (stereo not drawn): the inhibition is 58.4% (active).

In the case of `CC(C)(C)c1ccc(-c2n[nH]c(=S)o2)cc1`, the inhibition is 25.8% (inactive).

Turning to `c1ccc(-c2noc3nc(OCc4ccccn4)ccc23)cc1`, the inhibition is 50.7% (active).

Regarding `Clc1ccc2c(Oc3ccc(Br)cc3)ccnc2c1`, the inhibition is 58% (active).

For the compound `CCSc1ncc(CN2CCN(c3nc4ccccc4o3)CC2)cn1`, the inhibition is 95.3% (active).

For `O=C(Nc1ccc(-c2ccco2)cc1)C1CCCN(Cc2cccc3c2OCO3)C1` (stereo not drawn), the inhibition was 85% (active).

As for `COc1ccc(CNC(=O)c2ccc(-c3cccc(Cl)c3)s2)cc1`, the inhibition is 54.9% (active).

On to `O=C1C=C2C(=CCOC2O)O1` (stereo not drawn), for which the inhibition is 98.2% (active).

In the case of `CCOc1ccc(OCCOc2ccc(Cl)cc2)cc1`, the inhibition was 93.8% (active).

`Cc1nc2cc(OCc3cc(C(=O)NCc4cc(F)ccc4C)no3)ccc2s1`: the inhibition is 22.2% (inactive).

As for `CC(NC(=O)c1ccc2ncsc2c1)C1CC2CCC1C2` (stereo not drawn), the inhibition is 5.4% (inactive).

As to `Cc1cccc(C(=O)O)c1O`, the inhibition is 23.2% (inactive).

In the case of `CCCC(C)NC(=O)COc1ncnc2scc(-c3ccc(C)cc3)c12` (stereo not drawn), the inhibition was 49.2% (inactive).

With `Cc1ccc(NC(=O)c2cc(C)n(C3CC3)c2C)c(C)c1`, the inhibition was 12.4% (inactive).

In the case of `CCOC(=O)c1ccc(C#Cc2ccc3c(c2)C(C)(C)CCS3)nc1`, the inhibition is 87.4% (active).

In the case of `O=S(=O)(NCCCCOc1ccc(Cl)cc1)c1cccc(F)c1`, the inhibition was 88.5% (active).

For `CNc1nc2cnc(Nc3ccc(Oc4ccccc4)cc3)cc2n1CCOC`, the inhibition is 69.3% (active).

Take `O=C(NN=Cc1ccncc1)c1cc(-c2ccc(Cl)s2)[nH]n1`: the inhibition is 16.5% (inactive).

In the case of `Cc1nnc(NCCC23CC4CC(CC(C4)C2)C3)c(C#N)c1C`, the inhibition was 50.3% (active).

Regarding `Cn1c(=NN=CC(Br)=Cc2ccccc2)sc2ccccc21`, the inhibition is 88.2% (active).

For `CCOC(=O)c1c(C)[nH]c(N=Nc2ccc3c(c2)OCO3)c1C`, the inhibition was 104% (active).

As to `Oc1c(C(c2ccc(Cl)cc2)N2CCCC2)ccc2cccnc12` (stereo not drawn), the inhibition is 92% (active).

Take `CCC(=O)NCC1CN(c2ccc(OC)cc2)C(=O)O1` (stereo not drawn): the inhibition was 83% (active).

With `COc1ccc2nc(-n3nc(C)cc3NC(C)=O)sc2c1`, the inhibition was 86% (active).

Consider `c1ccc(-c2ccc(-c3nccn3CCn3ccnc3)s2)cc1`, for which the inhibition was -34.9% (inactive).

For the compound `O=C(Nc1ccccc1N1CCCC1)c1cc(C2CC2)on1`, the inhibition is 36.3% (inactive).

For `COc1ccc2oc(=O)cc(-c3cc4cc(Br)ccc4o3)c2c1`, the inhibition was -2.37% (inactive).

As for `COC(=O)c1cnc(NC(=O)c2cc(F)cc(Br)c2)s1`, the inhibition is 19.9% (inactive).

On to `O=C(Nc1ccc2c(c1)Cc1ccccc1-2)c1ccco1`, for which the inhibition was 90% (active).

Take `CCNC(=S)NN=C(C)c1ccc(Cl)s1`: the inhibition is -2.97% (inactive).

Turning to `O=C(NCC(F)(F)F)c1cccc(Oc2ccccc2)c1`, the inhibition was 74.4% (active).

Take `COc1ccc(C2Oc3ccccc3C3CC(c4ccccc4)=NN32)cc1OC` (stereo not drawn): the inhibition was -33.1% (inactive).

With `Cc1nc(NC(=O)c2c(C)nn(CC(C)C)c2Cl)sc1C`, the inhibition is 12.5% (inactive).

Turning to `Cc1ccc(C)c(-n2nnnc2SCCCC(=O)c2cccs2)c1`, the inhibition was -43% (inactive).

Regarding `OCCN=Cc1cn(-c2ccccc2)nc1-c1ccc(Cl)cc1`, the inhibition is 59.3% (active).

Turning to `CC1=C(C)C(=O)C(CCCCC#CCCCC#CCO)=C(C)C1=O`, the inhibition was 84.5% (active).

For `COCCNC(=O)c1cc(-c2ccc(Cl)cc2)on1`, the inhibition was 60% (active).

As to `CCc1nnsc1C(=O)Nc1cc(F)c(N2CCCC2)c(F)c1`, the inhibition is 37.1% (inactive).

As to `Clc1ccc(C2CN(Cc3cc(-c4cccnc4)no3)CCO2)cc1` (stereo not drawn), the inhibition was 6.33% (inactive).

In the case of `O=C(O)CCC1NCC2CC1CN1CCCCC21` (stereo not drawn), the inhibition is 1.66% (inactive).

Turning to `NC(=O)c1ccc(C(=O)N2CCC(=Cc3ccccc3)CC2)cc1`, the inhibition is -6.19% (inactive).

As to `O=S(=O)(c1ccc(F)cc1)N1CCCC(OCc2cc(F)cc(F)c2)C1` (stereo not drawn), the inhibition is 2.58% (inactive).

As to `Cc1cc(C)c(-c2nc(NC(=O)C3=COCCO3)sc2C)cc1C`, the inhibition is 11.4% (inactive).

`CC(=NN=c1sc2ccccc2n1C)c1ccco1`: the inhibition is 1.85% (inactive).

For `O=C(COc1ccc2ccccc2c1)N1CCC(Nc2ccccc2)CC1`, the inhibition is 3.84% (inactive).

Regarding `Clc1ccc2nc(SCCC3CCCCC3)[nH]c2c1`, the inhibition is 23.7% (inactive).

As to `CCCCN(C(=O)c1nc2nccc(C)n2n1)c1ccccc1`, the inhibition is -8.51% (inactive).

Regarding `C/C(=C/C(=O)NCCc1ccccc1F)CCc1ccccc1`, the inhibition is 23.7% (inactive).

On to `Cn1cc(Br)cc1C(=O)Nc1cc2c(cc1Cl)OCO2`, for which the inhibition is 88.7% (active).

Consider `CCCc1cc(=O)[nH]c(-n2nc(C)cc2NC(=O)C(CC)c2ccccc2)n1` (stereo not drawn), for which the inhibition was 102% (active).

`CCN1C(=O)SC(Nc2ccc(OC)cc2)C1=O` (stereo not drawn): the inhibition is 78.9% (active).

`CN1CCN(C(c2ccc(Cl)cc2)c2cc(Cl)c3cccnc3c2O)CC1` (stereo not drawn): the inhibition was 90.6% (active).

For `COc1cccc(C(=O)CSc2nnc(NC(=O)c3cccc(Cl)c3)s2)c1`, the inhibition was 55.3% (active).

On to `Fc1cccc(CN2CCN(Cc3ccc(-c4cccnc4)cc3)CC2)c1`, for which the inhibition is 46.7% (inactive).

On to `Cc1nc(SCc2nc3ccccc3o2)c2ccccc2n1`, for which the inhibition is 51.7% (active).

As to `Cc1cc(Br)ccc1NCc1ccc(C#N)cc1`, the inhibition is 35.3% (inactive).

As for `COc1ccc(-c2c(O)c3c(OC)c4c(cc3oc2=O)OC(C)(C)C=C4)cc1`, the inhibition was 63.3% (active).

Turning to `CC(C)Oc1ccc(NC(=O)c2cc(Br)cn2C)cc1`, the inhibition is 23% (inactive).

Regarding `CC(C)=CCC/C(C)=C/C(=O)NCc1ccccn1`, the inhibition was -13% (inactive).
